Results taken from PubChem BioAssay.
Activity calls are given as the source filed them. Unless noted, how the calls were made is not given here.

Tests used:
[1] = system: Wnt5a (protein binding on small-molecule microarray); experiment: small molecules binding Wnt5a protein – biophysical, small-molecule microarray, 635/667 nm fluorescence, primary screen (AID 1142); conditions: 635 nm fluorescence, higher = more signal;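 further: fluorescence read at 667 nm with signal to noise per printed feature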
[2] = ATP-based viability of Huh7 replicon cells – cell-based, CellTiter-Glo luminescence, basal, 48 h, cytotoxicity control for HCV replication inhibitor project, primary screen (AID 1143); conditions: higher = more signal, called active from +8 up or from −8 down;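 further: Huh7 hepatoma cells carrying a hepatitis C replication reporter with no stimulus; test concentration not given here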
[3] = Pseudomonas biofilm growth suppression – PAO1 strain, BacTiter-Glo luminescence, LB-PBS, primary screen (AID 1144); conditions: P. aeruginosa PAO1 biofilm, 12 h, higher = more signal
[4] = basal CRE-LacZ reporter activity in PC12 – cell-based, unstimulated, primary screen (AID 1145); conditions: no forskolin, luminescence, 4.5 h, higher = more signal, called active from +8 up or from −8 down
[5] = forskolin-driven CRE-LacZ activity in PC12 – cell-based, CRE-LacZ reporter, forskolin-stimulated, primary screen (AID 1146); conditions: luminescence, 4.5 h, higher = more signal, called active from +8 up or from −8 down;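 further: PC12 cells with 6xCRE LacZ reporter stimulated by forskolin 10 µM; beta-galactosidase reporter signal reflecting CREB driven transcription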
[6] = biological target: Streptavidin (Streptomyces avidinii) (UniProt P22629); experiment: compounds binding control protein streptavidin – biophysical, small-molecule microarray, 635/667 nm fluorescence, artefact control for SMM compound annotation, primary screen (AID 1147); conditions: higher = more signal;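 further: signal reflects streptavidin binding to arrayed compounds as a control protein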
[7] = probe aInhba binding on compound microarray – biochemical, small-molecule microarray, 635/667 nm fluorescence, primary screen (AID 1148); conditions: higher = more signal;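 further: score merges 667nm spot fluorescence with signal-to-noise for antibody binding to printed compounds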
[8] = biological target: Torsin-1A (Homo sapiens) (UniProt O14656); experiment: TOR1A wild-type binding on microarray – cell lysate, small-molecule microarray, lysate, 635/667 nm, primary screen (AID 1149); conditions: COS7 hTOR1A-WT lysate, 635 nm fluorescence, higher = more signal
[9] = biological target: Torsin-1A (Homo sapiens) (UniProt O14656); experiment: torsin A mutant lysate binding on microarrays – cell lysate, small-molecule microarray, COS7 lysate, 635/667 nm fluorescence, primary screen (AID 1150); conditions: COS7 hTOR1A mutant lysate, 635 nm fluorescence, higher = more signal;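 further: score pools 667 nm emission and signal to noise measuring lysate protein binding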
[10] = system: Sonic hedgehog protein (Shh); experiment: Sonic hedgehog microarray binding compounds – biochemical, small-molecule microarray, 635/667 nm fluorescence, primary screen (AID 1151); conditions: 635 nm fluorescence, higher = more signal;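 further: Shh protein binding to compounds spotted on small-molecule microarray slides; score combines spot fluorescence intensity with signal-to-noise across triplicate slides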

Streptavidin (Streptomyces avidinii), sequence (P22629 whole entry, looked up): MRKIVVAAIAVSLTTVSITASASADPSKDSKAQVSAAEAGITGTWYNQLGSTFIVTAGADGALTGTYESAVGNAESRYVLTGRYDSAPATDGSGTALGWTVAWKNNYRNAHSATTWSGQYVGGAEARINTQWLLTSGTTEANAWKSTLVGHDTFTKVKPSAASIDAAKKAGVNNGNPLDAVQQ
Torsin-1A (Homo sapiens), sequence (O14656 whole entry, looked up): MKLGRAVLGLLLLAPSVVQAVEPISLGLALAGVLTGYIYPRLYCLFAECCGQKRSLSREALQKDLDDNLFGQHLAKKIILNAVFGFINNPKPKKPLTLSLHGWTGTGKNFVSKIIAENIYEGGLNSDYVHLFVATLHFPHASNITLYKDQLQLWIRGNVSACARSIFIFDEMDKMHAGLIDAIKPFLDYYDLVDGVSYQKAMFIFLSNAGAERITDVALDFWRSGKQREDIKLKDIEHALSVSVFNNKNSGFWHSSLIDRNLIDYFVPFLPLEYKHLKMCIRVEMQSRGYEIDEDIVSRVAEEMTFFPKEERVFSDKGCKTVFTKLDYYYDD

Compound | composite z-score [1] | z-score [2] | z-score [3] | z-score [4] | z-score [5] | composite z-score [6] | composite z-score [7] | composite z-score [8] | composite z-score [9] | composite z-score [10]
CC(CCC(=O)OC[C@H]1O[C@H](C#Cc2ccccc2)C=C[C@@H]1Oc1ccc(C)cc1)=NOC[C@@H](C)[C@H](OCc1ccccc1)C(C)C | -0.174 | -0.276 (inactive) | -0.193 (inactive) | -0.399 (inactive) | 0.778 (inactive) | -0.783 | -0.128 | -0.705 | -0.28 | 0.0623
C[C@H]1CC[C@H]2C(=O)OC(COc3ccc(C(C)(C)C)cc3)CN2[C@@H]1c1ccc(Br)cc1 (stereo not given in full) | 0.253 | -0.259 (inactive) | -1.12 (inactive) | 2.36 (inactive) | -1.04 (inactive) | 0.468 | -0.176 | 0.213 | 0.179 | 0.0438
COc1ccc(COC(=O)NN=C2C[C@@H](O)[C@@H](O)[C@@H]3[C@@H]4C(=O)N(C5CCCCC5)C(=O)[C@@H]4CC[C@@H]23)cc1 | 0.0311 | -0.252 (inactive) | 0.755 (inactive) | 2.32 (inactive) | 0.0868 (inactive) | 0.576 | -0.0774 | -0.367 | 0.223 | -0.791
CCOC(=O)[C@H](Cc1ccccc1)NC(=O)CCC1CC(OC(=O)NCc2cccc3ccccc23)CC2(CCCC(COC(=O)NCCc3ccc(Cl)cc3)O2)O1 (stereo not given in full) | 0.0449 | -2.69 (inactive) | -1.39 (inactive) | 0.563 (inactive) | 0.0305 (inactive) | 0.998 | -0.223 | -0.162 | 0.244 | 0.932
C[C@H]1CC[C@H]2C(=O)O[C@H](CO)CN2[C@@H]1c1ccc(Br)cc1 | 0.0217 | -0.98 (inactive) | -1.38 (inactive) | -0.557 (inactive) | -0.816 (inactive) | 0.0279 | -0.202 | 0.345 | -0.363 | -0.0013
CCc1cc2c(nc1CC)CCN(CCC(C)=NOC(C)CN1CCCCc3nc(C)c(C)cc31)C2 (stereo not given) | 0.393 | -3.02 (inactive) | 0.227 (inactive) | 2.08 (inactive) | 0.633 (inactive) | 0.88 | 0.0713 | 2.23 | 1.08 | 1.58
CC(C)=CCCC(C)=CCON=C1C[C@@H](O)[C@@H](O)[C@@H]2[C@@H]3C(=O)N(C4CCCCC4)C(=O)[C@@H]3CC[C@H]12 | 0.342 | -2.76 (inactive) | 0.419 (inactive) | -0.38 (inactive) | -0.306 (inactive) | 0.12 | -0.15 | 0.46 | 0.159 | 1.01
O=C1[C@H]2[C@H]3[C@H](O)[C@H](O)CC(=NOCc4ccccc4)[C@@H]3CC[C@H]2C(=O)N1c1cccc(Oc2ccccc2)c1 | -0.0001 | -0.558 (inactive) | 1.31 (inactive) | -0.658 (inactive) | 0.0169 (inactive) | 0.0831 | -0.024 | 0.186 | 0.0495 | 1.03
CCO[C@H](c1cc(OC)cc([N+](=O)[O-])c1OC)[C@H](C)[C@@H](OC)[C@H](C)C=CCC(=O)OC | 0.018 | -0.267 (inactive) | -0.378 (inactive) | 0.0246 (inactive) | -0.183 (inactive) | -0.0837 | -0.183 | 0.388 | 0.294 | 0.628
CC(=O)OC[C@H]1O[C@H](CCON=C(C)CCN2CCCc3nc(C)c(C)cc32)C=C[C@@H]1OC(C)=O | 0.166 | 0.271 (inactive) | -0.181 (inactive) | 0.322 (inactive) | 0.469 (inactive) | 0.426 | 0.0973 | 0.946 | 1.17 | 1
O=C1C[C@@H](O)[C@@H](O)[C@@H]2[C@@H]3C(=O)N(c4ccc(F)cc4F)C(=O)[C@@H]3CC[C@H]12 | 0.0583 | -1.24 (inactive) | 0.0279 (inactive) | 0.064 (inactive) | -0.13 (inactive) | 0.234 | -0.101 | 0.403 | 0.302 | 1.09
COc1ccc(O[C@H]2C=C[C@@H](c3ccccc3)O[C@@H]2COC(=O)CCC(C)=NOC[C@@H](O)COCc2ccco2)cc1 | -1.31 | -1.42 (inactive) | 0.104 (inactive) | 3.94 (inactive) | -0.215 (inactive) | -2.51 | -0.443 | -6.12 | -2.73 | -1.09
CCOC(=O)CCN1C(=O)[C@H]2[C@H]3[C@H](O)[C@H](O)CC(=NOCC=C(C)CCC=C(C)C)[C@H]3CC[C@H]2C1=O | 0.0888 | -0.148 (inactive) | 1.18 (inactive) | 0.153 (inactive) | 0.462 (inactive) | 0.344 | 0.12 | 0.703 | 0.355 | -0.423
C=CC[C@@H]1C=C[C@H](ON=C(C)CCN2CCCc3nc(C)c(C)cc32)[C@@H](CO)O1 | 0.621 | -0.686 (inactive) | -0.0889 (inactive) | -0.0824 (inactive) | -0.299 (inactive) | 0.182 | 0.528 | 2.17 | 2.07 | 1.66
CC(=O)OC[C@H]1O[C@H](CC=NOC[C@@H](O)COCc2ccco2)C=C[C@@H]1OC(C)=O | 0.364 | 0.0896 (inactive) | -0.196 (inactive) | -0.729 (inactive) | 0.25 (inactive) | -0.436 | -0.183 | 3.67 | 3.65 | 2.07
CCOC(=O)[C@H](Cc1ccccc1)NC(=O)CCC1CC(OC(=O)NCCc2ccc(F)cc2)CC2(CCCC(COC(=O)NCCOc3ccccc3)O2)O1 (stereo not given in full) | 0.424 | -0.715 (inactive) | -0.661 (inactive) | -0.253 (inactive) | 0.327 (inactive) | 0.751 | -0.0762 | 0.227 | 1.11 | 1.23
CC(C)CON=C1C[C@@H](O)[C@@H](O)[C@@H]2[C@@H]3C(=O)N(Cc4ccc5c(c4)OCO5)C(=O)[C@@H]3CC[C@@H]12 | 0.199 | -0.415 (inactive) | -0.488 (inactive) | 0.241 (inactive) | 0.384 (inactive) | 0.289 | -0.0645 | -0.515 | 0.203 | 0.108
CC(C)[C@H](NC(=O)OC(C)(C)C)[C@@H](O)CC(=O)C(C)(C)C | -0.103 | 0.207 (inactive) | -1.09 (inactive) | -0.795 (inactive) | -0.422 (inactive) | 0.247 | -0.148 | 0.322 | 0.0647 | 0.473
CCOC(=O)[C@H](CC(C)C)NC(=O)CCC1CC(OC(=O)NCc2ccc3c(c2)OCO3)CC2(CCCC(COC(=O)NCCOC)O2)O1 (stereo not given in full) | -0.0334 | -0.413 (inactive) | 0.211 (inactive) | 0.56 (inactive) | 0.59 (inactive) | 0.0301 | -0.0006 | -0.0402 | 0.354 | 1.46
CC(C)(C)N1C(=O)[C@H]2[C@H]3[C@H](O)[C@H](O)CC(=NNC(=O)OCc4ccccc4)[C@H]3CC[C@H]2C1=O | 0.0281 | -3.97 (inactive) | -0.497 (inactive) | 1.34 (inactive) | 0.549 (inactive) | -0.107 | 0.125 | 0.436 | 0.591 | 0.897
CON=C1c2cc(OC)ccc2O[C@H](c2cccc(OC)c2)[C@H]1O | -0.038 | -3.45 (inactive) | -0.243 (inactive) | -0.0731 (inactive) | -0.206 (inactive) | 0.431 | -0.016 | 0.195 | 0.517 | 0.755
CC(=O)OC[C@H]1O[C@H](C#CCC2CCCCC2)C=C[C@@H]1OC(C)=O | 0.293 | -2.43 (inactive) | 0.135 (inactive) | 0.105 (inactive) | 0.483 (inactive) | 0.176 | -0.0589 | 0.419 | 0.96 | 1.17
COc1ccc(O[C@H]2C=C[C@@H](c3ccccc3)O[C@@H]2CO)cc1 | 0.0263 | -1.12 (inactive) | 0.584 (inactive) | -0.617 (inactive) | -0.265 (inactive) | 0.145 | -0.0412 | 0.139 | 0.153 | 0.507
CCOC(=O)[C@H](CC(C)C)NC(=O)CCC1CC(OC(=O)NCCc2ccc(F)cc2)CC2(CCCC(COC(=O)NCCOC)O2)O1 (stereo not given in full) | 0.441 | -0.127 (inactive) | 0.045 (inactive) | 0.198 (inactive) | 0.0489 (inactive) | 0.581 | -0.215 | 0.441 | 0.259 | 1.53
CO[C@H]1COC(=O)CCC[C@H](C)[C@H](OC)COC(=O)CC=C[C@@H]1C | -0.225 | -1.15 (inactive) | -0.339 (inactive) | -1.29 (inactive) | -0.46 (inactive) | 0.116 | -0.154 | 1.78 | 1.64 | 1.79
O=C1[C@H]2[C@H]3[C@H](O)[C@H](O)CC(=NO[C@@H]4O[C@H](CO)[C@@H](O)[C@H](O)[C@H]4O)[C@@H]3CC[C@H]2C(=O)N1C[C@@H]1CCCO1 | 0.185 | -2.92 (inactive) | -0.131 (inactive) | 0.885 (inactive) | 0.0432 (inactive) | 0.0066 | -0.128 | 0.339 | -0.0388 | 0.89
CC(CCN1CCCc2nc(C)c(C)cc21)=NO[C@H](C)c1cn([C@H](CO)Cc2ccccc2)nn1 | 0.22 | -0.535 (inactive) | 0.13 (inactive) | 2.77 (inactive) | -0.245 (inactive) | -0.0592 | 0.0487 | 1 | 0.25 | 1.04
CC(C)=CCCC(C)=CCON=C1C[C@@H](O)[C@@H](O)[C@@H]2[C@@H]3C(=O)N(c4cccc(Oc5ccccc5)c4)C(=O)[C@@H]3CC[C@H]12 | -0.022 | -1.47 (inactive) | 1.73 (inactive) | -0.205 (inactive) | -0.158 (inactive) | -0.11 | -0.128 | 0.575 | 0.704 | 1.51
C=CCOCC1CN2[C@@H](CC[C@@H](C)[C@@H]2c2ccc(Br)cc2)C(=O)O1 (stereo not given in full) | -0.234 | -0.0112 (inactive) | 1.1 (inactive) | 0.829 (inactive) | -0.0565 (inactive) | 0.0804 | -0.367 | 0.318 | 0.499 | 0.257
